In all, about 39,000 sequences were measured (“fluorescence intensity (a.u.)”: median about 4,300, highest 2% from about 39,000 on). Shown is part of a subset that was picked to be rich in the highest values.

The target in the assay is T1, OsSMF1 (Oryza sativa, UniProt Q6ZLB0 1-436).
T1 sequence: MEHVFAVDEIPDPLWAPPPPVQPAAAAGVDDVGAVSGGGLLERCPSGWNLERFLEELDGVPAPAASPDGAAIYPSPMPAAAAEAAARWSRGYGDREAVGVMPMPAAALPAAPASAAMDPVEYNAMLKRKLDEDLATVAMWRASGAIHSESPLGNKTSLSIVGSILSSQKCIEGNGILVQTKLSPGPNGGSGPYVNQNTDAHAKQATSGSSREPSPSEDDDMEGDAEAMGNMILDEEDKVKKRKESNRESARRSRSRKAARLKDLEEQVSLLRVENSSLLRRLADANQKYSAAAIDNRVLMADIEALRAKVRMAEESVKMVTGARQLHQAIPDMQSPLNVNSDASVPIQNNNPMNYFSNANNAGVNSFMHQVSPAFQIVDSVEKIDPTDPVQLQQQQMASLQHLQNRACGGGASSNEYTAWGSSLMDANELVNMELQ
Description: protein-binding microarray (RPBM); PBS, 2% BSA, 51.3 ng/ul salmon testes DNA, 50 uM zinc acetate, 200 nM TF, 25 C, 1 h; high values mean tight binding. The settings on record: protein: recombinant; tags: N-terminal polyhistidine and DsRed monomer fusion (pET32a); chain copies: 2; label: CyDye5-dUTP incorporated in the synthesized complementary strand; 3' TTTTT single-stranded linker to array surface; dsDNA, one strand shown. The method in brief: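 Transcription factors, each fused N-terminally to a polyhistidine tag and DsRed, were expressed in E. coli BL21-CodonPlus and purified on Ni–NTA. A custom Agilent array was made double-stranded by primer extension with Cy5-dUTP and blocked with 2% BSA. It was incubated with 200 nM protein in PBS, 2% BSA, salmon testes DNA and 50 µM zinc acetate at 25 °C for 1 h, then washed. The binding signal is per-feature fluorescence intensity (arbitrary units) read on an Axon 4000B scanner.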
Take “CATCGAGAGGCTCCCGAGCATGGCCGAGATCGCCGAGGAGCGGAGTCACCTAGTGCAG”: the binding signal was 3500 fluorescence intensity (a.u.).

Take “ACACGCCACGCCGCCACCTCCACTTCGTTAACCCTTCTCCCGGAGTCACCTAGTGCAG”: the binding signal was 5410 fluorescence intensity (a.u.). For “GCTGTCCTGCTCGTCGGCCTCCACGCGCGCTCATCGGCCTCGGAGTCACCTAGTGCAG”, the binding signal was 3240 fluorescence intensity (a.u.).

For the sequence “AAATGTCTCCCAAAACCTCAAAATTGAGTTCCATTATGAACGGAGTCACCTAGTGCAG”, the binding signal is 61600 fluorescence intensity (a.u.). In the case of “ACTATCAAGTTCGGATTAACCGAACCAATACAACCACTCACGGAGTCACCTAGTGCAG”, the binding signal was 21900 fluorescence intensity (a.u.). In the case of “TTAATGTCCGAACACCTCATACAACGTGACGCGTCAAAACCGGAGTCACCTAGTGCAG”, the binding signal was 6890 fluorescence intensity (a.u.).

Take “TCGATTTACTGACAAAATTGTATCCCAAAACAATGGCTTACGGAGTCACCTAGTGCAG”: the binding signal was 33700 fluorescence intensity (a.u.).

With “GGCTCCGTCTTATCCTAACAACGCCAAGGGGCCACGTATGCGGAGTCACCTAGTGCAG”, the binding signal was 7210 fluorescence intensity (a.u.). Under “GCCATTGATGACAAAGACAACCTGGAAGATTACTGTTGCACGGAGTCACCTAGTGCAG” stands 64300 fluorescence intensity (a.u.). Under “AAGCTAGTCACACATCACCATCACACACACCAAGCCACACCGGAGTCACCTAGTGCAG” stands 4460 fluorescence intensity (a.u.); under “TTAAAGAAATGGTTGGTGCTGCTCCGACTCCCTGTTTCCTCGGAGTCACCTAGTGCAG”, 16200 fluorescence intensity (a.u.).

For “AAGTAGCCCGGATCTCCCAGCTTCCCTCGAGCTGACCTCACGGAGTCACCTAGTGCAG”, the binding signal is 3960 fluorescence intensity (a.u.). “AATATAGTGTTGTTTGGTACTATATCGAGTTGGATTAGTTCGGAGTCACCTAGTGCAG”: the binding signal is 3190 fluorescence intensity (a.u.). Under “GTACGTCGGAAGCAACGGCAGACATGACAGCATATGGCCTCGGAGTCACCTAGTGCAG” stands 15900 fluorescence intensity (a.u.); under “TGAACCGGCCGGTTTTCATGTGAACCGTGAACCGTAATAACGGAGTCACCTAGTGCAG”, 3240 fluorescence intensity (a.u.).

As to “TTGACCGCTTGACGCGGAGCTCCCCGCCGGCCTCCTCCCCCGGAGTCACCTAGTGCAG”, the binding signal was 4540 fluorescence intensity (a.u.). With “AAACGCCAACGCCATACTCCACCTGACCTCACACTCGCACCGGAGTCACCTAGTGCAG” the figure was 3290 fluorescence intensity (a.u.); with “CCACGGGCTACAAAGCACGCGCGTCACTCGCTCTCGCGGCCGGAGTCACCTAGTGCAG”, 4390 fluorescence intensity (a.u.).

“CATACATGGAAAAGACAAATCGCCTGGTGCATGAGGCGCTCGGAGTCACCTAGTGCAG”: the binding signal is 40600 fluorescence intensity (a.u.). For “AAAATAAAATTTATTAATAATATTTTATCTATATTTACGACGGAGTCACCTAGTGCAG”, the binding signal was 30400 fluorescence intensity (a.u.). Under “GCCAACGAGGTCGCGTTCGACAAGGTGAAGGACGCCGGCGCGGAGTCACCTAGTGCAG” stands 39600 fluorescence intensity (a.u.); under “TTAATGATTTTATTTGAATGGATCAGGGTCCAATTTGCTGCGGAGTCACCTAGTGCAG”, 55800 fluorescence intensity (a.u.).

For “TTGCTTGCGAGCAAAGGTGGAGTTCATGCCCTCATCATATCGGAGTCACCTAGTGCAG”, the binding signal is 3710 fluorescence intensity (a.u.). Under “GGCTTAAAAGATTCGTTTCATAATTTACACGCAAACTGTACGGAGTCACCTAGTGCAG” stands 3890 fluorescence intensity (a.u.); under “AGGTACGTAAATTTTATATATTCCATATGAGCTCTAAATACGGAGTCACCTAGTGCAG”, 3580 fluorescence intensity (a.u.); under “TGTCATTGACTCACGTGGGTCCTACATGTCATTGAGCTTTCGGAGTCACCTAGTGCAG”, 10300 fluorescence intensity (a.u.). Under “CAATTTAATGCTACTTATCTCACATGATGTCTTGGATGTTCGGAGTCACCTAGTGCAG” stands 3980 fluorescence intensity (a.u.); under “TACGTTGAATATTACCCTCTTGATGACTTGACTAATTTTACGGAGTCACCTAGTGCAG”, 3880 fluorescence intensity (a.u.). As to “CTGGCACGTAAGCGTTACCGTGGCATGCCACGTCATCTCACGGAGTCACCTAGTGCAG”, the binding signal is 39600 fluorescence intensity (a.u.). With “CCACCTAACACTAATCAACCAGTCAACCACCACATCTTCCCGGAGTCACCTAGTGCAG” the figure was 3820 fluorescence intensity (a.u.); with “CTCAGTATATATGTTTTGAATTCATTATGACATCTTTACACGGAGTCACCTAGTGCAG”, 3360 fluorescence intensity (a.u.); with “GAGCGCTGCGTGCGCGCGCGTCCGCGGCCACGCCATCCGCCGGAGTCACCTAGTGCAG”, 4600 fluorescence intensity (a.u.).

On to “TGTGGGGTCCACGTAATGCCACGTCAGCGCAACCTAGGAACGGAGTCACCTAGTGCAG”, for which the binding signal was 37100 fluorescence intensity (a.u.). Under “TGGCTCCCACGTTAACTTAGCCGCCACGTCAGCTAAAACCCGGAGTCACCTAGTGCAG” stands 46600 fluorescence intensity (a.u.). As for “GGCGGCACAGGTCGCCGTCGTCGCCACCGACGCGGCGTCGCGGAGTCACCTAGTGCAG”, the binding signal is 3730 fluorescence intensity (a.u.). Under “GGTATTGCTGTATTTATTTTGGTGTGGTTGAGAGTCTAGTCGGAGTCACCTAGTGCAG” stands 4096 fluorescence intensity (a.u.); under “TTTCTTTTCTTCTTTCCTTCTCCCCACGGAGGTGTACGTACGGAGTCACCTAGTGCAG”, 3440 fluorescence intensity (a.u.). “AGAGGTACGTAAAATGACACATGTGCCTCTTCATACGCTCCGGAGTCACCTAGTGCAG”: the binding signal is 3150 fluorescence intensity (a.u.). With “GCAACAGTGTTATGCAACAGTGTCATTCAGTCTCTACACACGGAGTCACCTAGTGCAG” the figure was 32000 fluorescence intensity (a.u.); with “CGCTTCTCTCCCTGAGCTCGGCCTCGTGTCACTGACGTCGCGGAGTCACCTAGTGCAG”, 4390 fluorescence intensity (a.u.). Under “GCTAATTTGACTCGGTTTTCATCTGACGTGGCATTGACGTCGGAGTCACCTAGTGCAG” stands 41400 fluorescence intensity (a.u.); under “TCCAGTTGTGCGTGGAGATGTTGGTGAAGAGCTTCCGCTGCGGAGTCACCTAGTGCAG”, 4270 fluorescence intensity (a.u.); under “ATAAATAGAATGCTGACTGGACTGCCACGCGTACGCCATGCGGAGTCACCTAGTGCAG”, 22000 fluorescence intensity (a.u.).

(Values after publication PMC7819943, “Rice protein-binding microarrays: a tool to detect cis-acting elements near promoter regions in rice”.)
